Source: PubChem BioAssay (NCATS)
Inconclusive results are not listed. Active and inactive are the calls of the source. The call rests on the fitted dose curve; in most records, active means well fitted cell-killing curve with a large enough effect; inconclusive means small, poorly fitted or top-dose-only effect, or effect the other way; inactive means no such curve, though single readings can be large or run the other way.

Test: Quantitative High-Throughput drug screen in 47 multiple myeloma cell lines against the NCATS MIPE library collection: OCIMY1_PLB cell viability assay (AID 1918979); further: nearly all actives have a fitted effect of over 35% in size
Conditions: OCI-MY1 myeloma viability, CellTiter-Glo ATP, 48 h; series mostly up to 45.8 µM
Method in brief: (§1)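 Inhibition of viability over 48 h was scored by ATP content (CellTiter-Glo) in 500-cell wells. Zero and full viability were defined by media-only and DMSO-only wells.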
Potency means the concentration at half of the fitted maximal effect.

Q: With CC[C@H]1OC(=O)[C@H](C)[C@@H](O[C@H]2C[C@@](C)(OC)[C@@H](O)[C@H](C)O2)[C@H](C)[C@@H](O[C@@H]2O[C@H](C)C[C@H](N(C)C)[C@@H]2O)[C@](C)(O)C[C@@H](C)CN(C)[C@H](C)[C@@H](O)[C@]1(C)O as the molecule, how does the Potency read?
A: inactive

Q: For CCS(=O)(=O)N1CC(CC#N)(n2cc(-c3ncnc4[nH]ccc34)cn2)C1, which Potency is on record?
A: inactive

Q: For CC(=O)Nc1ccc([C@H](C)C(=O)Nc2ncc(C(C)C)s2)cc1, which Potency is on record?
A: 5.9 µM (active)

Q: Which Potency does the source give for CC(C(=O)O)c1ccc(-c2ccccc2)c(F)c1 (configuration not stated) here?
A: inactive

Q: With CC(C)(C)C(=O)Oc1ccc2c(c1)nc(NC(=O)c1cccc([N+](=O)[O-])c1)n2CCCO as the molecule, how does the Potency read?
A: inactive

Q: With CN1CCN(CCOc2cc(OC3CCOCC3)c3c(Nc4c(Cl)ccc5c4OCO5)ncnc3c2)CC1 as the molecule, how does the Potency read?
A: inactive

Q: With CNC(=O)c1ccccc1Sc1ccc2c(C=Cc3ccccn3)n[nH]c2c1 as the molecule, how does the Potency read?
A: inactive

Q: For O=C1C[C@@H](c2ccc(O)cc2)Oc2cc(O)cc(O)c21, which Potency is on record?
A: inactive

Q: Which Potency does the source give for CS(=O)c1ccc(-c2nc(-c3ccc(F)cc3)c(-c3ccncc3)[nH]2)cc1 (configuration not stated) here?
A: inactive

Q: With NC[C@@H]1O[C@@H](O[C@H]2[C@@H](O)[C@H](O[C@@H]3[C@@H](O)[C@@H](N)C[C@H](N)[C@H]3O[C@H]3O[C@H](CN)[C@@H](O)[C@@H](O)[C@H]3N)O[C@H]2CO)[C@H](N)[C@@H](O)[C@@H]1O as the molecule, how does the Potency read?
A: inactive

Q: With CCC(CC)[C@H](NC(C)=O)[C@@H]1[C@H](O)[C@@H](C(=O)O)C[C@@H]1N=C(N)N as the molecule, how does the Potency read?
A: inactive

Q: For COc1ccc2cccc(CCNC(C)=O)c2c1, which Potency is on record?
A: inactive

Q: For C[C@@H]1CCN(C(=O)CC#N)C[C@H]1N(C)c1ncnc2[nH]ccc12, which Potency is on record?
A: inactive

Q: For NC1CCC(Nc2nc(Nc3ccc(C(=O)N4CCCCC4)cc3)c3ncn(-c4cccc(F)c4)c3n2)CC1 (configuration not stated), which Potency is on record?
A: inactive

Q: For Cc1ccc(C(C)(O)c2nc3ccccc3s2)c(C)c1 (configuration not stated), which Potency is on record?
A: inactive

Q: Which Potency does the source give for NC(CO)(CO)CCc1ccc(Sc2cccc(OCc3ccccc3)c2)cc1Cl here?
A: 26.4 µM (active)

Test: Quantitative High-Throughput drug screen in 47 multiple myeloma cell lines against the NCATS MIPE library collection: MM1S_ATCC cell viability assay (AID 1918980); further: nearly all actives have a fitted effect of over 45% in size
Conditions: MM1S myeloma viability, CellTiter-Glo ATP luminescence, 48 h; series mostly up to 45.8 µM
Method in brief: as §1

Q: Which Potency does the source give for CC[C@H]1OC(=O)[C@H](C)[C@@H](O[C@H]2C[C@@](C)(OC)[C@@H](O)[C@H](C)O2)[C@H](C)[C@@H](O[C@@H]2O[C@H](C)C[C@H](N(C)C)[C@@H]2O)[C@](C)(O)C[C@@H](C)CN(C)[C@H](C)[C@@H](O)[C@]1(C)O here?
A: 18.7 µM (active)

Q: Which Potency does the source give for CCS(=O)(=O)N1CC(CC#N)(n2cc(-c3ncnc4[nH]ccc34)cn2)C1 here?
A: 20.9 µM (active)

Q: With CC(=O)Nc1ccc([C@H](C)C(=O)Nc2ncc(C(C)C)s2)cc1 as the molecule, how does the Potency read?
A: 0.418 µM (active)

Q: Which Potency does the source give for CC(C(=O)O)c1ccc(-c2ccccc2)c(F)c1 (configuration not stated) here?
A: 26.4 µM (active)

Q: Which Potency does the source give for O=C(N[C@@H](c1ccccc1)[C@@H]1CCCCN1)c1cccc(C(F)(F)F)c1Cl here?
A: 20.9 µM (active)

Q: With CC(C)(C)C(=O)Oc1ccc2c(c1)nc(NC(=O)c1cccc([N+](=O)[O-])c1)n2CCCO as the molecule, how does the Potency read?
A: 23.5 µM (active)

Q: Which Potency does the source give for CN1C[C@H]2c3ccccc3Oc3ccc(Cl)cc3[C@@H]2C1 here?
A: inactive

Q: With O=c1cc(-c2ccccc2)oc2cc(O)c(O)c(O)c12 as the molecule, how does the Potency read?
A: 18.7 µM (active)

Q: With O=c1c(-c2ccc(O)cc2)coc2cc(O)ccc12 as the molecule, how does the Potency read?
A: 13.2 µM (active)

Q: For C[C@H](NC(=O)C(=O)Nc1ccccc1C(C)(C)C)C(=O)N[C@@H](CC(=O)O)C(=O)COc1c(F)c(F)cc(F)c1F, which Potency is on record?
A: 11.8 µM (active)

Q: For O=C1Nc2ccc(Cl)cc2C(C#CC2CC2)(C(F)(F)F)O1 (configuration not stated), which Potency is on record?
A: 20.9 µM (active)

Q: For CNC(=O)c1ccccc1Sc1ccc2c(C=Cc3ccccn3)n[nH]c2c1, which Potency is on record?
A: 16.6 µM (active)

Q: With CC1(C)S[C@H]2[C@H](NC(=O)[C@@H](N)c3ccc(O)cc3)C(=O)N2[C@@H]1C(=O)O as the molecule, how does the Potency read?
A: 5.9 µM (active)

Q: With O=C1C[C@@H](c2ccc(O)cc2)Oc2cc(O)cc(O)c21 as the molecule, how does the Potency read?
A: 10.5 µM (active)

Q: Which Potency does the source give for CS(=O)c1ccc(-c2nc(-c3ccc(F)cc3)c(-c3ccncc3)[nH]2)cc1 (configuration not stated) here?
A: 38.2 µM (active)

Q: Which Potency does the source give for CCC(=O)NC[C@H](Cc1ccc(OCCc2nc(-c3ccccc3)oc2C)cc1)NC(C)=CC(=O)c1ccc(C(F)(F)F)cc1 here?
A: 1.87 µM (active)

Q: With CCC(CC)[C@H](NC(C)=O)[C@@H]1[C@H](O)[C@@H](C(=O)O)C[C@@H]1N=C(N)N as the molecule, how does the Potency read?
A: inactive

Q: For O=c1c(O)c(-c2ccc(O)cc2)oc2cc(O)cc(O)c12, which Potency is on record?
A: 18.7 µM (active)

Q: With C[C@@H]1CCN(C(=O)CC#N)C[C@H]1N(C)c1ncnc2[nH]ccc12 as the molecule, how does the Potency read?
A: 2.64 µM (active)

Q: With NC1CCC(Nc2nc(Nc3ccc(C(=O)N4CCCCC4)cc3)c3ncn(-c4cccc(F)c4)c3n2)CC1 (configuration not stated) as the molecule, how does the Potency read?
A: inactive

Q: For CN(C)Cc1ccc(-c2nc3cccc4c3n2CCNC4=O)cc1, which Potency is on record?
A: 18.7 µM (active)

Q: With CC(C)C[C@H](CC(=O)O)C(=O)N[C@@H](Cc1c[nH]c2ccccc12)C(=O)N[C@@H](C)c1ccccc1 as the molecule, how does the Potency read?
A: 1.66 µM (active)

Q: With COc1cc(NC(=O)c2ccc(-c3ccc(Cl)cc3)o2)cc(OC)c1 as the molecule, how does the Potency read?
A: 1.05 µM (active)

Q: With O=c1cc(-c2cccc3c2Sc2ccccc2S3)oc(N2CCOCC2)c1 as the molecule, how does the Potency read?
A: 18.7 µM (active)

Q: For CC(C)n1cnc2c(NCCCCCCNC(=O)OC(C)(C)C)nc(NCCO)nc21, which Potency is on record?
A: 20.9 µM (active)

Q: For NC(CO)(CO)CCc1ccc(Sc2cccc(OCc3ccccc3)c2)cc1Cl, which Potency is on record?
A: 3.32 µM (active)
